Measured values reported in PubChem BioAssay (NCI).
About 83,000 compounds went through this panel and 20% of them were active in at least one assay; those are over-represented in the sample as a whole.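 Interpretation: 100, growth as untreated; towards 0, rising growth inhibition; 0, no net growth; 0 to -100, cell death. Compounds scoring below 10 were considered active.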 Unmarked numbers belong to inactive results. Activity calls are given as the source filed them.

Columns and labels:
Test in all cases: NCI-60 one-dose screen, 48 h (100 = growth as untreated, 0 = no growth, -100 = all killed)
Details in all cases: 10 µM
NCI-H23 lung = test system: NCI-H23 lung
NCI-H226 lung = test system: NCI-H226 lung
NCI-H322M lung = test system: NCI-H322M lung
NCI-H460 lung = test system: NCI-H460 lung
HOP-92 NSCLC = test system: HOP-92 NSCLC
NCI-H522 lung = test system: NCI-H522 lung
A549/ATCC NSCLC = test system: A549/ATCC NSCLC
786-0 renal = test system: 786-0 renal
COLO 205 colon = test system: COLO 205 colon
DU-145 prostate = test system: DU-145 prostate
K-562 leukemia = test system: K-562 leukemia
MALME-3M melanoma = test system: MALME-3M melanoma
MDA-MB-231 breast = test system: MDA-MB-231 breast
RXF 393 renal = test system: RXF 393 renal
SF-268 CNS = test system: SF-268 CNS
SF-295 CNS = test system: SF-295 CNS
SF-539 CNS = test system: SF-539 CNS
UACC-257 melanoma = test system: UACC-257 melanoma
M14 melanoma = test system: M14 melanoma
HOP-62 NSCLC = test system: HOP-62 NSCLC

| SMILES | growth (NCI-H23 lung) | growth (NCI-H226 lung) | growth (NCI-H322M lung) | growth (NCI-H460 lung) | growth (HOP-92 NSCLC) | growth (NCI-H522 lung) | growth (A549/ATCC NSCLC) | growth (786-0 renal) | growth (COLO 205 colon) | growth (DU-145 prostate) | growth (K-562 leukemia) | growth (MALME-3M melanoma) | growth (MDA-MB-231 breast) | growth (RXF 393 renal) | growth (SF-268 CNS) | growth (SF-295 CNS) | growth (SF-539 CNS) | growth (UACC-257 melanoma) | growth (M14 melanoma) | growth (HOP-62 NSCLC) |
| --- | --- | --- | --- | --- | --- | --- | --- | --- | --- | --- | --- | --- | --- | --- | --- | --- | --- | --- | --- | --- |
| S=c1c2ncccc2c(-c2ccccn2)nn1Cc1ccccn1 | 90.6% | 104% | 102% | 108% | 94.7% | 88.5% | 81% | 96.9% | 92.8% | 111% | 95.6% | 89.6% | 112% | 114% | 108% | 96% | 99.7% | 95.6% | 89.9% | – |
| O=S(=O)(NC1c2ccccc2Oc2ccccc21)c1ccccc1 | 98% | 95.3% | 91.6% | 107% | 63.8% | 31.3% | 98.4% | 82.1% | – | 112% | 91.3% | 97.8% | 100% | 86.6% | 98.9% | 97.8% | 93.7% | 98.2% | 98.7% | – |
| COc1ccc(C2C=C(c3ccc(Cl)c(Cl)c3)N=C3SC(C)=CN32)cc1 (centres undefined) | 92.2% | 86.5% | 98.7% | 101% | 98.7% | 77.3% | 81.6% | 90.7% | 104% | 100% | 83.2% | 90.2% | 101% | 83% | 97.2% | 87.3% | 95.7% | 109% | 97.3% | – |
| CCc1ccc(-c2nnc(COc3ccc(-c4nc5ccccc5[nH]4)cc3OC)o2)cc1 | 72.4% | 81.4% | 96.9% | 45.5% | 79% | 91.6% | 60.3% | 22.3% | 64.4% | 48.1% | 33% | 47.6% | 10.5% | 68.7% | 52.8% | 79.3% | 6.55% (active) | 88.7% | 56.5% | – |
| CC(C)/C(=N/O)c1ccccc1 | 103% | 104% | 133% | 120% | 91.3% | 90.8% | 111% | 88.2% | 115% | 114% | 104% | – | 99.8% | 121% | 112% | 103% | 94.6% | 109% | 109% | – |
| COc1cc(C2C=C(c3ccc(Cl)c(Cl)c3)N=C3SC(C)=CN32)cc(OC)c1OC (centres undefined) | 79.5% | 50.5% | 81.8% | 77.5% | 81.9% | 57.2% | 83.8% | 85.6% | – | 80.3% | 32.1% | 82.9% | 89% | 67.1% | 87.8% | 75.6% | 81% | 98.8% | 86.4% | – |
| C=CCn1ccc(=O)nc1SC | 107% | 112% | 111% | 104% | 97.3% | 100% | 111% | 101% | 106% | 117% | 103% | – | 109% | 129% | 108% | 107% | 105% | 102% | 104% | – |
| O=[N+]([O-])c1cc2ncccc2c2ncccc12 | 81.3% | 96.3% | 80.3% | 66.9% | 109% | 15.8% | 88.4% | 110% | 95.6% | 89.7% | 49.3% | 72.8% | 60.6% | 92.4% | 91.5% | 134% | 93.6% | 90.5% | 84.5% | – |
| Cn1cnc([N+](=O)[O-])c1/C=C1\Oc2ccc(Cl)cc2C1=O | 93.9% | – | 91% | 99.4% | 94% | 52.8% | 98.4% | 91.9% | 100% | 94.2% | 52.4% | 87.6% | 86.7% | 99.1% | 86.5% | 105% | 99.2% | 84.9% | – | 93.5% |
| COc1ccc(C(=O)/C=C/c2cc(-c3ccc(OC)c(OC)c3)n[nH]2)cc1OC | 8.17% (active) | 58% | -13.5% (active) | -42.2% (active) | -59.3% (active) | -89.4% (active) | -12.8% (active) | -64.2% (active) | -60.7% (active) | -25.8% (active) | 5.44% (active) | -47.5% (active) | -18.7% (active) | -79.3% (active) | -28% (active) | 18% | -99.3% (active) | 11.7% | 18.1% | – |
| FC(F)(F)c1ccc(-c2cnc(Cl)nc2NCc2cc(C(F)(F)F)cc(C(F)(F)F)c2)cc1 | 1.54% (active) | 7.69% (active) | 37.8% | 3.48% (active) | -35.3% (active) | -4.24% (active) | 15.8% | 11.5% | -51.1% (active) | 18.8% | 16.3% | 33.6% | -28.6% (active) | 23.3% | 25.3% | -18.8% (active) | 33.1% | 38.2% | 41% | – |
